# Measured values: paper PMC7862700, “An all-to-all approach to the identification of sequence-specific readers for epigenetic DNA modifications on cytosine”
# Assays:
# Test in all cases: DAPPL (digital affinity profiling via proximity ligation, sequencing); 10 mM Tris-HCl pH 7.5, 50 mM NaCl, 1 mM DTT, 4% glycerol, room temperature, 30 min; GST-TFs on glutathione beads, 16-mer random dsDNA library, 0.1% formaldehyde crosslink after washing; high values mean tight binding
# FLI1 = molecular target: T1, FLI1 (Homo sapiens, UniProt Q01543 1-452); conditions: protein: recombinant; tags: N-terminal GST; dsDNA, one strand shown
# T1 sequence: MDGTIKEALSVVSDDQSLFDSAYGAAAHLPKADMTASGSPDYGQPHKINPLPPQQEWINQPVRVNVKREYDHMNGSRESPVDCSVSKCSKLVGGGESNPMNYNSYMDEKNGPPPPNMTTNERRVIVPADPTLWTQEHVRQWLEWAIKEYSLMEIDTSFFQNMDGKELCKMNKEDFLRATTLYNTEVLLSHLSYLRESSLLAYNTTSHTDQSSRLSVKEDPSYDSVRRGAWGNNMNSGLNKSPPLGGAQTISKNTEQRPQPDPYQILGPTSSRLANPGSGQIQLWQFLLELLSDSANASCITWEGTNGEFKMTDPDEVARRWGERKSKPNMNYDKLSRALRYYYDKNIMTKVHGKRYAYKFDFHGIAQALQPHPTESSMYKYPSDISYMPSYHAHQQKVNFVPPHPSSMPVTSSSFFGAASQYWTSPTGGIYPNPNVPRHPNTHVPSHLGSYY
# In short: (§1)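 Binding signal is defined as a hexamer's read frequency for one factor over its frequency for the tag-only sample. To obtain reads, GST-fused human transcription factors were expressed in yeast, captured on glutathione beads, barcoded with DNA and pooled with that sample. Pools met 200 nmole of a 16-mer random double-stranded DNA library in Tris/NaCl/DTT/glycerol buffer for 30 min at room temperature before washing, 0.1% formaldehyde crosslinking, proximity ligation (BsaI/T4 ligase, 1 h, 37 °C), PCR and Illumina NextSeq500 sequencing.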
# ELK1 = molecular target: T2, ELK1 (Homo sapiens, UniProt P19419 1-428); conditions: protein: recombinant; tags: N-terminal GST; dsDNA, one strand shown
# T2 sequence: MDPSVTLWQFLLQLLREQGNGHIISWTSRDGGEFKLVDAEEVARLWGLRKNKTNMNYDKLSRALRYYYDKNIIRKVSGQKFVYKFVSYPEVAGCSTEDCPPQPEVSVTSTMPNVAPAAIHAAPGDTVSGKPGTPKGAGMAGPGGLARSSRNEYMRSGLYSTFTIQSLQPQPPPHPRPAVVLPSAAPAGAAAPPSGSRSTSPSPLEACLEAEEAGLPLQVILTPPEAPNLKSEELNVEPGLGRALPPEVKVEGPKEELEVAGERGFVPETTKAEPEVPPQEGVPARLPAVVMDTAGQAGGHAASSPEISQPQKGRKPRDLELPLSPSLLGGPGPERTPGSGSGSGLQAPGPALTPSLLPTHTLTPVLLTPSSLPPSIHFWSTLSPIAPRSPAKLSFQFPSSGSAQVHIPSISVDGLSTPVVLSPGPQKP
# In short: as §1
# GABPA = molecular target: T3, GABPA (Homo sapiens, UniProt Q06546 1-454); conditions: protein: recombinant; tags: N-terminal GST; dsDNA, one strand shown
# T3 sequence: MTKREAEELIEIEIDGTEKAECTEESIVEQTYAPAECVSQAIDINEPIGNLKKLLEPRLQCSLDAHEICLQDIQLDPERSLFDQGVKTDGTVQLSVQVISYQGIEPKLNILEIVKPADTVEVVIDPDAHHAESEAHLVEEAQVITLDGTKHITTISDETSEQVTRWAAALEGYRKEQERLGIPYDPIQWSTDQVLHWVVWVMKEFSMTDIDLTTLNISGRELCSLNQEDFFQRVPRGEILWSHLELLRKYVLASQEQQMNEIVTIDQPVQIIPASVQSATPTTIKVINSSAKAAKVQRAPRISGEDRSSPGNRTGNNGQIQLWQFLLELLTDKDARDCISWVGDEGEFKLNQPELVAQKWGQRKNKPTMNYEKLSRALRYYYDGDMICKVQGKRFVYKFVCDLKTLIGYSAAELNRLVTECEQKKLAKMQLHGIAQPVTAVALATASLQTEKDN
# In short: as §1
# ERG = molecular target: T4, ERG (Homo sapiens, UniProt P11308 1-479); conditions: protein: recombinant; tags: N-terminal GST; dsDNA, one strand shown
# T4 sequence: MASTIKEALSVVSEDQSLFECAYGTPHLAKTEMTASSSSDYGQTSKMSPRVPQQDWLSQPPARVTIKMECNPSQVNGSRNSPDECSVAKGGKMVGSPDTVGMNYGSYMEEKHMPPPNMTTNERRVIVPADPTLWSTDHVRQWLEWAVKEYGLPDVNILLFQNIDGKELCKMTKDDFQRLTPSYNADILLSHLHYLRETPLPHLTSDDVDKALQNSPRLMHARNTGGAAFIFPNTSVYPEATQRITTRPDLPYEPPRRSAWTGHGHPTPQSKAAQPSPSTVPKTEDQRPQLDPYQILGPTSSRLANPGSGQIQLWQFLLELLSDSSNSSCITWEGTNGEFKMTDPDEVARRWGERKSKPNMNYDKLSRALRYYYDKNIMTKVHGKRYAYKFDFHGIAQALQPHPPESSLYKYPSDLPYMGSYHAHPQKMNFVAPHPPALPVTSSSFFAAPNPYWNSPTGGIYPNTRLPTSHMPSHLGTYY
# In short: as §1
# ELF1 = ELF1 (Homo sapiens, UniProt P32519 1-619); conditions: protein: recombinant; tags: N-terminal GST; dsDNA, one strand shown
# In short: as §1
# EHF = molecular target: T5, EHF (Homo sapiens, UniProt Q9NZC4 1-300); conditions: protein: recombinant; tags: N-terminal GST; dsDNA, one strand shown
# T5 sequence: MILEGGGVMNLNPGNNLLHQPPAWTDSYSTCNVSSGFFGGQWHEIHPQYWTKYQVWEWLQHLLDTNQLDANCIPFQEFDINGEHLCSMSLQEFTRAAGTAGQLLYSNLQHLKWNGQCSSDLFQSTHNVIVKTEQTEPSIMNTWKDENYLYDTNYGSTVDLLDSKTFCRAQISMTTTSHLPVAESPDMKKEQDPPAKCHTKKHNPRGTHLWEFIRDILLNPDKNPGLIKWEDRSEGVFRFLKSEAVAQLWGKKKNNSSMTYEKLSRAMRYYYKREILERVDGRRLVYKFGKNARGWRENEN
# In short: as §1
# SPI1 = SPI1 (Homo sapiens, UniProt P17947 1-270); conditions: protein: recombinant; tags: N-terminal GST; dsDNA, one strand shown
# In short: as §1
# SPIB = SPIB (Homo sapiens, UniProt Q01892 1-262); conditions: protein: recombinant; tags: N-terminal GST; dsDNA, one strand shown
# In short: as §1
# ELK3 = molecular target: T6, ELK3 (Homo sapiens, UniProt P41970 1-407); conditions: protein: recombinant; tags: N-terminal GST; dsDNA, one strand shown
# T6 sequence: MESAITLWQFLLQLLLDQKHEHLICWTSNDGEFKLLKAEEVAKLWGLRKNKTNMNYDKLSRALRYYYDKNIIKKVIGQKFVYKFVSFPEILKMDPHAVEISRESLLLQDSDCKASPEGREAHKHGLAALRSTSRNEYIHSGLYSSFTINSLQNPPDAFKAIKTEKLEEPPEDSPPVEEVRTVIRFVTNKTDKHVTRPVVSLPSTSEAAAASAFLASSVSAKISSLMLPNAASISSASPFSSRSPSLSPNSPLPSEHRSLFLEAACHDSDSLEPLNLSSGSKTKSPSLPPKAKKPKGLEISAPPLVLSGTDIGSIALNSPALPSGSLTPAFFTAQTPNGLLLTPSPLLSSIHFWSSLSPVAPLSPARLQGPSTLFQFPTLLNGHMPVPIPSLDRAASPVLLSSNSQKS
# In short: as §1
# FEV = molecular target: T7, FEV (Homo sapiens, UniProt Q99581 1-238); conditions: protein: recombinant; tags: N-terminal GST; dsDNA, one strand shown
# T7 sequence: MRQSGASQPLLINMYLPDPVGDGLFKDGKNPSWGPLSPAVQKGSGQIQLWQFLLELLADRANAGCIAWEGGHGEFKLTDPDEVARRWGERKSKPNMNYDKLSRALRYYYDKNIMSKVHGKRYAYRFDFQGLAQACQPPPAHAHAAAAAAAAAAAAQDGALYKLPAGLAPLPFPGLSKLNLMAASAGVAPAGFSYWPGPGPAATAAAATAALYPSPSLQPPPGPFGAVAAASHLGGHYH
# In short: as §1
# ETV5 = ETV5 (Homo sapiens, UniProt P41161 1-510); conditions: protein: recombinant; tags: N-terminal GST; dsDNA, one strand shown
# In short: as §1
# HSF1 = HSF1 (Homo sapiens, UniProt Q00613 1-529); conditions: protein: recombinant; tags: N-terminal GST; chain copies: 3; dsDNA, one strand shown
# In short: as §1
# SPIC = molecular target: T8, SPIC (Homo sapiens, UniProt Q8N5J4 1-248); conditions: protein: recombinant; tags: N-terminal GST; dsDNA, one strand shown
# T8 sequence: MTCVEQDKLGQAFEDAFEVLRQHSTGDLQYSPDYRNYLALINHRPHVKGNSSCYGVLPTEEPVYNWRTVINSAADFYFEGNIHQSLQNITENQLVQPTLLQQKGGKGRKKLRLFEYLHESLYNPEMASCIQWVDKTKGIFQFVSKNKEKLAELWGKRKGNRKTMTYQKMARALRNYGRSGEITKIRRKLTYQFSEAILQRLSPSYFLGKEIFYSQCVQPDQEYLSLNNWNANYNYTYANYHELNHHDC
# In short: as §1
# ELF4 = ELF4 (Homo sapiens, UniProt Q99607 1-663); conditions: protein: recombinant; tags: N-terminal GST; dsDNA, one strand shown
# In short: as §1
# ELK4 = molecular target: T9, ELK4 (Homo sapiens, UniProt P28324-2 1-405); conditions: protein: recombinant; tags: N-terminal GST; dsDNA, one strand shown
# T9 sequence: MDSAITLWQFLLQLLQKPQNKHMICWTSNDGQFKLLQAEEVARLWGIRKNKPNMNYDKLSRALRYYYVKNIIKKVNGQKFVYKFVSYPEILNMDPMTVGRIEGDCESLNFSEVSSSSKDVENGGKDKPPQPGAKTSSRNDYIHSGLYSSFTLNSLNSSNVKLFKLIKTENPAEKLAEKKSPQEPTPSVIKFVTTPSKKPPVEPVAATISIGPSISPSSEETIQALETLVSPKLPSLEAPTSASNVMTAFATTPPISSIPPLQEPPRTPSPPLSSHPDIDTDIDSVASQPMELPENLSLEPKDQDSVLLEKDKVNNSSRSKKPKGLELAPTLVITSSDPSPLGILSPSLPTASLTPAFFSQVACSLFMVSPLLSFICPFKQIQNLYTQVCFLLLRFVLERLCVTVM
# In short: as §1
# ETV2 = molecular target: T10, ETV2 (Homo sapiens, UniProt O00321 1-342); conditions: protein: recombinant; tags: N-terminal GST; dsDNA, one strand shown
# T10 sequence: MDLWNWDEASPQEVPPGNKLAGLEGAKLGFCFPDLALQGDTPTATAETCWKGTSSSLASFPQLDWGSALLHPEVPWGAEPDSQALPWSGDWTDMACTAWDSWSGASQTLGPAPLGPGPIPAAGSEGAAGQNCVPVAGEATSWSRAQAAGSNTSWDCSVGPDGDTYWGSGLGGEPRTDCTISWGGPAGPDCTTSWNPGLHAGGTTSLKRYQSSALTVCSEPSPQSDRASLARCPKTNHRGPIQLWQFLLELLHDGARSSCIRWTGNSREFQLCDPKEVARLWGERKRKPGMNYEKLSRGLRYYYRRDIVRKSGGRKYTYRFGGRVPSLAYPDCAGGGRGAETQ
# In short: as §1
# CRX = CRX (Homo sapiens, UniProt O43186 1-299); conditions: protein: recombinant; tags: N-terminal GST; dsDNA, one strand shown
# In short: as §1
# ETV1 = ETV1 (Homo sapiens, UniProt P50549 1-477); conditions: protein: recombinant; tags: N-terminal GST; dsDNA, one strand shown
# In short: as §1
# Chain of ELF1 (P32519 whole entry): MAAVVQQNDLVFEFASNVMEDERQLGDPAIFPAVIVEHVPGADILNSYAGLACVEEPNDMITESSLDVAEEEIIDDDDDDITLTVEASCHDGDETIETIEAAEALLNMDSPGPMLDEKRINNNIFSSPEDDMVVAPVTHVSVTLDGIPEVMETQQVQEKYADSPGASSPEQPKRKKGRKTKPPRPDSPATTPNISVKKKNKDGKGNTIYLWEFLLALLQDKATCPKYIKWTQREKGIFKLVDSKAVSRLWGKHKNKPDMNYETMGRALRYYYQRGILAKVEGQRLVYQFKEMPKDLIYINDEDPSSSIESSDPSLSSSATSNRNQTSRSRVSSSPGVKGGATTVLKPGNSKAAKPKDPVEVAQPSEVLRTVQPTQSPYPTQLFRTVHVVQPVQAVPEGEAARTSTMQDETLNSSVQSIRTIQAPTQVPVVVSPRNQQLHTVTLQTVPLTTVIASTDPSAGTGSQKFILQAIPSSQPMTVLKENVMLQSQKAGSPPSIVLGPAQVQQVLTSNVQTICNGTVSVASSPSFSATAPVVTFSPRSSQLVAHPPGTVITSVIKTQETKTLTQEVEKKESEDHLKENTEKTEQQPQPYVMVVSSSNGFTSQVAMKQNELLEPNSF
# Chain of ELF4 (Q99607 whole entry): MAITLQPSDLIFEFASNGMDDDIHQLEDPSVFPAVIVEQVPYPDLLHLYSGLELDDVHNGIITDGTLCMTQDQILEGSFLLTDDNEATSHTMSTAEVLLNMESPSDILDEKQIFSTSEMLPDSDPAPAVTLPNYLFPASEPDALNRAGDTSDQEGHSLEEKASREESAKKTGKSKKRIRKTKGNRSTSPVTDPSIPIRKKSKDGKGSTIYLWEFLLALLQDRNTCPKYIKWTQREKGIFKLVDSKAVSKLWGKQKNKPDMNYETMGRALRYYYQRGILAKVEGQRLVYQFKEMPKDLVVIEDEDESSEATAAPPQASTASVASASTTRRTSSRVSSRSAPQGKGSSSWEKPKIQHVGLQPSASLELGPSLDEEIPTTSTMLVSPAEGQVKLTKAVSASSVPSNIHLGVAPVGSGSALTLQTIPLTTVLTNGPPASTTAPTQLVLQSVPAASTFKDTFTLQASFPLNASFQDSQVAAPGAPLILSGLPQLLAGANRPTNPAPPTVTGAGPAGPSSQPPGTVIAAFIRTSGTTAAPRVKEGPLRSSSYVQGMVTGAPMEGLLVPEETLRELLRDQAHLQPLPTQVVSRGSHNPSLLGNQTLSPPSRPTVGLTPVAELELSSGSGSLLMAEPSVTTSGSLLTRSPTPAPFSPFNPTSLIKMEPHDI
# Chain of HSF1 (Q00613 whole entry): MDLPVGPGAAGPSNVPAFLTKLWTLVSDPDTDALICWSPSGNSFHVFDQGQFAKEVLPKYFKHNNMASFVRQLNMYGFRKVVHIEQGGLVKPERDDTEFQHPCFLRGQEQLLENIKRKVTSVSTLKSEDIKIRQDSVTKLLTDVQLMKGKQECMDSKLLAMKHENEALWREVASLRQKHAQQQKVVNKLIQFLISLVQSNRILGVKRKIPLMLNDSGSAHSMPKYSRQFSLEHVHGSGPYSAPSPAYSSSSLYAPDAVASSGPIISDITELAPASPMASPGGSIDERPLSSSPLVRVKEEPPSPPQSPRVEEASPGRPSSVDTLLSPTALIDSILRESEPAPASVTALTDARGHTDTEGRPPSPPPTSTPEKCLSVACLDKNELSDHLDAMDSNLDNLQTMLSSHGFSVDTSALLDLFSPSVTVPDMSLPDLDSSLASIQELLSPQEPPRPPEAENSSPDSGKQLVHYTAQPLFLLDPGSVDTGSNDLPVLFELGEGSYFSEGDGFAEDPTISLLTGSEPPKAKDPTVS
# Chain of SPIB (Q01892 whole entry): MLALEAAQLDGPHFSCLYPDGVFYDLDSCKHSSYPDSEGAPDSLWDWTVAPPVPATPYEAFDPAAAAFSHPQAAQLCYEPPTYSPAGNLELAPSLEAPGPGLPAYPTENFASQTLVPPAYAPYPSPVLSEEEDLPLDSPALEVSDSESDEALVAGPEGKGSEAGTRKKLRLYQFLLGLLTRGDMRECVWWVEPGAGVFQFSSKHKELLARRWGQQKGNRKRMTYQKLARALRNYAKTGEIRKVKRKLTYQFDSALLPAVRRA
# Chain of CRX (O43186 whole entry): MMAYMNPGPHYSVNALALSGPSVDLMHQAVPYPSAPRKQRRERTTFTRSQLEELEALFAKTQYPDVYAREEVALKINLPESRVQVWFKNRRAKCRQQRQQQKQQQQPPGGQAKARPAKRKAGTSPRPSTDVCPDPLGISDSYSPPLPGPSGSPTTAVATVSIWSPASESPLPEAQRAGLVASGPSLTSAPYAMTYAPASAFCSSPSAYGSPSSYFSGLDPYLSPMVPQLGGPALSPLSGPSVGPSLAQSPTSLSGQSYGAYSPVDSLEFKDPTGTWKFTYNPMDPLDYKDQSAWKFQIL
# Chain of ETV5 (P41161 whole entry): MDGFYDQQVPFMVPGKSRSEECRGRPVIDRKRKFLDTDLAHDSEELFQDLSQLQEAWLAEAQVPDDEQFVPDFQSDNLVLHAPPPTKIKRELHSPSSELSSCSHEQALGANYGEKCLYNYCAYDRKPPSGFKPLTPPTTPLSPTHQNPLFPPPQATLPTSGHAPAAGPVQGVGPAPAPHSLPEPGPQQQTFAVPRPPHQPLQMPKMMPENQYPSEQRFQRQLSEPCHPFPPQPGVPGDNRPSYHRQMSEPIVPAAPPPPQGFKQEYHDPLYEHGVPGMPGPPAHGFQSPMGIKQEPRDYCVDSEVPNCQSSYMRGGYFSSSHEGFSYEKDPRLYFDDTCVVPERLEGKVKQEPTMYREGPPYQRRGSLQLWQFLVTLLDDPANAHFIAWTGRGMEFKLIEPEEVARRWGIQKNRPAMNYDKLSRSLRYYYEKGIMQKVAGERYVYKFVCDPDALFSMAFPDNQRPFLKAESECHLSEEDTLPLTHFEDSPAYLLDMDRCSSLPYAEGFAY
# Chain of ETV1 (P50549 whole entry): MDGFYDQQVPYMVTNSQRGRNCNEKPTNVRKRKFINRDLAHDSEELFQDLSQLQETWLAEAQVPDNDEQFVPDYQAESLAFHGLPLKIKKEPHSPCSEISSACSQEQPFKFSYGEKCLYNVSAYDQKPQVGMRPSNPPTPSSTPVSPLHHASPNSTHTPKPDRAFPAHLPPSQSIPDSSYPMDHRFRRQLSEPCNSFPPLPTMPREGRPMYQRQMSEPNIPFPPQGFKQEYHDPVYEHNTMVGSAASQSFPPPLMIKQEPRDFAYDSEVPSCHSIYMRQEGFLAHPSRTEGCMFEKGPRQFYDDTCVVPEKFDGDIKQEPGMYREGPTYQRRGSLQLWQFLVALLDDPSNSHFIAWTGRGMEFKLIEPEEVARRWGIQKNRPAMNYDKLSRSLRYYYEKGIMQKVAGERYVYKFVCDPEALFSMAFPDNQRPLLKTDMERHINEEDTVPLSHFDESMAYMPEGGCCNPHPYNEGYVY
Sequence,binding signal (FLI1),binding signal (ELK1),binding signal (GABPA),binding signal (ERG),binding signal (ELF1),binding signal (EHF),binding signal (SPI1),binding signal (SPIB),binding signal (ELK3),binding signal (FEV),binding signal (ETV5),binding signal (HSF1),binding signal (SPIC),binding signal (ELF4),binding signal (ELK4),binding signal (ETV2),binding signal (CRX),binding signal (ETV1)
TAAGCC,"1.15 fold enrichment (6-mer frequency, TF over GST control)","1.12 fold enrichment (6-mer frequency, TF over GST control)","1.19 fold enrichment (6-mer frequency, TF over GST control)","1.13 fold enrichment (6-mer frequency, TF over GST control)","1.16 fold enrichment (6-mer frequency, TF over GST control)","1.08 fold enrichment (6-mer frequency, TF over GST control)","1.08 fold enrichment (6-mer frequency, TF over GST control)","1.19 fold enrichment (6-mer frequency, TF over GST control)","1.06 fold enrichment (6-mer frequency, TF over GST control)","1.15 fold enrichment (6-mer frequency, TF over GST control)","1.12 fold enrichment (6-mer frequency, TF over GST control)","2.07 fold enrichment (6-mer frequency, TF over GST control)","1.15 fold enrichment (6-mer frequency, TF over GST control)","1.19 fold enrichment (6-mer frequency, TF over GST control)","1.15 fold enrichment (6-mer frequency, TF over GST control)","1.09 fold enrichment (6-mer frequency, TF over GST control)","3.55 fold enrichment (6-mer frequency, TF over GST control)","1.14 fold enrichment (6-mer frequency, TF over GST control)"
CCACGA,"1.18 fold enrichment (6-mer frequency, TF over GST control)","1.17 fold enrichment (6-mer frequency, TF over GST control)","1.19 fold enrichment (6-mer frequency, TF over GST control)","1.12 fold enrichment (6-mer frequency, TF over GST control)","1.1 fold enrichment (6-mer frequency, TF over GST control)","1.23 fold enrichment (6-mer frequency, TF over GST control)","1.12 fold enrichment (6-mer frequency, TF over GST control)","1.06 fold enrichment (6-mer frequency, TF over GST control)","1.16 fold enrichment (6-mer frequency, TF over GST control)","1.11 fold enrichment (6-mer frequency, TF over GST control)","1.02 fold enrichment (6-mer frequency, TF over GST control)","1.12 fold enrichment (6-mer frequency, TF over GST control)","1.17 fold enrichment (6-mer frequency, TF over GST control)","1.1 fold enrichment (6-mer frequency, TF over GST control)","1.18 fold enrichment (6-mer frequency, TF over GST control)","1.09 fold enrichment (6-mer frequency, TF over GST control)","1 fold enrichment (6-mer frequency, TF over GST control)","1.02 fold enrichment (6-mer frequency, TF over GST control)"
